Outcome and AC50 data for eight molecules are collected here from PubChem BioAssay (EPA / NIEHS).

The source made the active and inactive calls. Rule for the calls: active = hit-call score of the fitted dose curve at least 0.9, where 1 is the maximum; inactive = score below 0.9.

The nature of assay [1]: ATG_E_Box_CIS: Attagene CIS-FACTORIAL HepG2 Assay for human Enhancer Box (E-box) (AID 2282936). The settings on record: HepG2 E-box cis-reporter transcription, actives raise or lower the signal. In short, it runs like this: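 DMSO served as negative control and baseline for bidirectional fitting. Human hepatoma HepG2 cells, transiently transfected with cis-reporter constructs, were dosed 24 h; reporter mRNA read by RT-PCR and capillary electrophoresis.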

Assay [2] can be described thus: ATG_M_61_CIS: Attagene CIS-FACTORIAL HepG2 Assay for M61 Transcription Factor (Internal Marker) (AID 2282937). The settings on record: HepG2 Attagene CIS-FACTORIAL M61 internal marker reporter; actives raise or lower the signal. In short, it runs like this:
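Background-control endpoint: HepG2 cells with cis-regulated reporter constructs, 24 h exposure, reporter mRNA detected via fluorescent primer extension and capillary electrophoresis; values from bidirectional fitting with DMSO baseline.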

Assay [3] can be described thus: ATG_EGR_CIS: Attagene CIS-FACTORIAL HepG2 Assay for human Early Growth Response 1 (EGR1) (AID 2282938). As to conditions: HepG2 Attagene CIS-FACTORIAL EGR reporter mRNA; actives raise or lower the signal. In short, it runs like this: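 Endpoint derived by bidirectional fitting versus DMSO vehicle. Method: cis-promoter reporter units transfected into HepG2, 24 h dosing, RNA isolation, RT-PCR with 6-FAM primer extension and HpaI digestion, then capillary electrophoresis fluorescence detection.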

Assay [4] can be described thus: ATG_M_19_CIS: Attagene CIS-FACTORIAL HepG2 Assay for M19 Transcription Factor (Internal Marker) (AID 2282939). The settings on record: HepG2 Attagene CIS-FACTORIAL M19 internal marker reporter; actives raise or lower the signal. In short, it runs like this:
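HepG2 cells transiently transfected with cis-regulated multiplexed reporter units, dosed 24 h. Reporter mRNA quantified by RT-PCR and capillary electrophoresis; internal background marker fitted bidirectionally versus DMSO.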

The nature of assay [5]: ATG_ERE_CIS: Attagene CIS-FACTORIAL HepG2 Assay for Estrogen Response Element (ERE) (AID 2282940). As to conditions: HepG2 ERE cis-reporter, Attagene RNA transcript; actives raise or lower the signal. In short, it runs like this:
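HepG2 cells transiently transfected with multiplexed cis-element reporter units, measuring endogenous transcription factor activity; ERE reporter mRNA quantified after 24 h exposure by RT-PCR, fluorescent labelling, HpaI digestion and capillary electrophoresis. Bidirectional change versus DMSO.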

Assay [6] in a line: ATG_Ets_CIS: Attagene CIS-FACTORIAL HepG2 Assay for human Erythroblast Transformation Specific (ETS) (AID 2282941). The settings on record: HepG2 ETS cis-reporter transcription, actives raise or lower the signal. In short, it runs like this:
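After transient cis-reporter transfection, HepG2 cells receive test chemical for 24 h. Reporter mRNA levels, measured by RT-PCR and capillary electrophoresis fluorescence, are analysed bidirectionally relative to the DMSO baseline.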

Assay [7] deals with Hepatocyte nuclear factor 3-beta (Homo sapiens) (UniProt Q9Y261). Put plainly: ATG_FoxA2_CIS: Attagene CIS-FACTORIAL HepG2 Assay for human Forkhead box A2 (FOXA2) (AID 2282942). The settings on record: HepG2 cis-reporter transcription factor activity, 24 h; actives raise or lower the signal. In short, it runs like this: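 Measured: reporter mRNA induction or loss in HepG2 transiently carrying multiple cis-regulated reporter units, 24 h after dosing. Quantified by RT-PCR plus capillary electrophoresis, normalised to DMSO.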

Assay [8] in a line: ATG_FoxO_CIS: Attagene CIS-FACTORIAL HepG2 Assay for human Forkhead box O (FoxO) (AID 2282943). As to conditions: HepG2 Attagene cis-reporter, FoxO element, mRNA; actives raise or lower the signal. In short, it runs like this:
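Endogenous transcription factor activity read from multiplexed cis-promoter reporter transcripts in transiently transfected HepG2, 24 h after dosing. Reporter RNA measured via RT-PCR plus capillary electrophoresis of FAM-labeled products; gain or loss relative to DMSO.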

The nature of assay [9]: ATG_GATA_CIS: Attagene CIS-FACTORIAL HepG2 Assay for human GATA Binding Protein (AID 2282944). The settings on record: HepG2 GATA cis-element reporter, Attagene multiplex mRNA; actives raise or lower the signal. The method in brief:
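HepG2 cells transiently transfected with multiplexed cis-element reporter units measure endogenous GATA activity; after 24 h compound exposure, reporter mRNA quantified by RT-PCR and capillary electrophoresis. Changes fitted in both directions vs DMSO.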

A short description of assay [10]: ATG_GLI_CIS: Attagene CIS-FACTORIAL HepG2 Assay for human Zinc Finger Protein GLI1 (AID 2282945). As to conditions: HepG2, Attagene cis-factorial reporter mRNA, GLI element; actives raise or lower the signal. The method in brief: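 Bidirectional curve fits relative to DMSO, using reporter mRNA levels from RT-PCR plus capillary electrophoresis. Cells were HepG2 transiently carrying cis-regulated reporter constructs, harvested 24 h after dosing.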

Assay [11] in a line: ATG_GRE_CIS: Attagene CIS-FACTORIAL HepG2 Assay for human Glucocorticoid Response Elements (GRE) (AID 2282947). The settings on record: HepG2 GRE cis-reporter, Attagene multiplex mRNA; actives raise or lower the signal. In short, it runs like this:
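Assay uses human hepatoma HepG2 cells transfected with cis-promoter reporter units, exposed 24 h. mRNA from reporters detected by RT-PCR plus capillary electrophoresis; DMSO serves as negative control and baseline.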

A short description of assay [12]: ATG_ISRE_CIS: Attagene CIS-FACTORIAL HepG2 Assay for human Interferon Regulatory Factor 1 (IRF1) binding to an Interferon-Stimulated Response Element (ISRE) (AID 2282948). As to conditions: HepG2 ISRE cis-reporter (Attagene), mRNA transcription readout; actives raise or lower the signal. The method in brief:
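Quantitation relies on labelled RT-PCR fragments separated by capillary electrophoresis. Human HepG2 cells bearing cis-promoter reporter constructs were treated 24 h; DMSO served as baseline for bidirectional fitting.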

Assay [13] is described as follows: ATG_M_32_CIS: Attagene CIS-FACTORIAL HepG2 Assay for M32 Transcription Factor (Internal Marker) (AID 2282949).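 Note: background control marker of the multiplexed CIS panel rather than a real target.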 The settings on record: HepG2 Attagene cis-factorial M32 reporter, mRNA; actives raise or lower the signal. The method in brief: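 Following 24 h chemical exposure of HepG2 cells transiently expressing cis-promoter reporter constructs, reporter transcript levels were determined by RT-PCR with fluorescent labelling and capillary electrophoresis, then fitted bidirectionally against DMSO.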

A short description of assay [14]: ATG_M_06_CIS: Attagene CIS-FACTORIAL HepG2 Assay for M06 Transcription Factor (Internal Marker) (AID 2282950). As to conditions: HepG2 Attagene CIS-FACTORIAL M06 internal marker reporter; actives raise or lower the signal. The method in brief:
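Internal background marker within multiplexed cis-reporter HepG2 system. Cells transiently transfected, dosed 24 h; reporter mRNA measured by RT-PCR, HpaI digestion and capillary electrophoresis. Bidirectional fit relative to DMSO.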

Assay [15] deals with Hypoxia-inducible factor 1-alpha (Homo sapiens) (UniProt Q16665). The experiment in a line: ATG_HIF1a_CIS: Attagene CIS-FACTORIAL HepG2 Assay for human Hypoxia Inducible Factor 1 (HIF1A) (AID 2282951). The settings on record: HepG2 Attagene cis-factorial HIF1a reporter transcription; actives raise or lower the signal. The method in brief: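 Dosed 24 h, transfected HepG2 cells yielded total RNA whose reporter transcripts were RT-PCR-amplified and sized by capillary electrophoresis using fluorescent labelling; DMSO defined baseline, with gain and loss of signal both fitted.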

Assay [16] deals with Hepatocyte nuclear factor 6 (Homo sapiens) (UniProt Q9UBC0). The experiment in a line: ATG_HNF6_CIS: Attagene CIS-FACTORIAL HepG2 Assay for human Hepatocyte Nuclear Factor 6 (HNF6) (AID 2282952). As to conditions: HepG2 Attagene cis-factorial HNF6 reporter transcription; actives raise or lower the signal. In short, it runs like this:
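Transiently transfected HepG2 cells expressing cis-regulated reporter transcription units were exposed to chemical for 24 h in a 24-well format. Reporter transcript abundance was determined by fluorescence capillary electrophoresis.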

Assay [17] has as its target Heat shock factor protein 1 (Homo sapiens) (UniProt Q00613). Put plainly: ATG_HSE_CIS: Attagene CIS-FACTORIAL HepG2 Assay for human Heat Shock Transcription Factor 1 (HSE) (AID 2282953). As to conditions: HepG2 HSE cis-reporter, Attagene RNA transcription; actives raise or lower the signal. In short, it runs like this: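 HepG2 cells transfected with cis-promoter reporter units sensing endogenous transcription factor activity; reporter mRNA quantified 24 h post-dose by RT-PCR and capillary electrophoresis of 6-FAM-labelled products. Bidirectional fitting against DMSO.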

A short description of assay [18]: ATG_MRE_CIS: Attagene CIS-FACTORIAL HepG2 Assay for human Metal Responsive Element (MRE) (AID 2282954). The settings on record: HepG2 MRE cis-reporter transcription, Attagene multiplex; actives raise or lower the signal. The method in brief: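 After a 24 h chemical exposure, transiently transfected HepG2 cells yield RNA whose reporter sequences are amplified, FAM-labelled and sized by capillary electrophoresis. Curves are fitted bidirectionally relative to DMSO.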

Assay [19] is described as follows: ATG_PBREM_CIS: Attagene CIS-FACTORIAL HepG2 Assay for human Phenobarbital-responsive Enhancer Module (PBREM) (AID 2282955). As to conditions: HepG2 PBREM cis-reporter, Attagene multiplexed transcription; actives raise or lower the signal. In short, it runs like this:
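Transfected liver-derived HepG2 cells exposed 24 h; PBREM reporter transcript quantified via RT-PCR and capillary electrophoresis, with activity in either direction referenced to DMSO.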

Chain of Heat shock factor protein 1 (Homo sapiens) (Q00613 whole entry, looked up): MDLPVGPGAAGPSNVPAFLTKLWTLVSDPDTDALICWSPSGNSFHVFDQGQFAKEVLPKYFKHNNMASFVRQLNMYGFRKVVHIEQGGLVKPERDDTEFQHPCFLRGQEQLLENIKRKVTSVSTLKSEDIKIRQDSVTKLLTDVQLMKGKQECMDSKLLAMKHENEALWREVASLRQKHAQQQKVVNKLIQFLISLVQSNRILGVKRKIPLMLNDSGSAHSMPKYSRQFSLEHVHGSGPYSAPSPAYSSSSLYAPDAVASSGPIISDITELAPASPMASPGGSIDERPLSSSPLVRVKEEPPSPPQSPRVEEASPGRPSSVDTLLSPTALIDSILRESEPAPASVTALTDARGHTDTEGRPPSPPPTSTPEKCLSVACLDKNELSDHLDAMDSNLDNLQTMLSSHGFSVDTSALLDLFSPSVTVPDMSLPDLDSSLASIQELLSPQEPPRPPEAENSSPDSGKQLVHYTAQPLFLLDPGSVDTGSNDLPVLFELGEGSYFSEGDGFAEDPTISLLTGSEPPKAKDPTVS
Chain of Hepatocyte nuclear factor 6 (Homo sapiens) (Q9UBC0 whole entry, looked up): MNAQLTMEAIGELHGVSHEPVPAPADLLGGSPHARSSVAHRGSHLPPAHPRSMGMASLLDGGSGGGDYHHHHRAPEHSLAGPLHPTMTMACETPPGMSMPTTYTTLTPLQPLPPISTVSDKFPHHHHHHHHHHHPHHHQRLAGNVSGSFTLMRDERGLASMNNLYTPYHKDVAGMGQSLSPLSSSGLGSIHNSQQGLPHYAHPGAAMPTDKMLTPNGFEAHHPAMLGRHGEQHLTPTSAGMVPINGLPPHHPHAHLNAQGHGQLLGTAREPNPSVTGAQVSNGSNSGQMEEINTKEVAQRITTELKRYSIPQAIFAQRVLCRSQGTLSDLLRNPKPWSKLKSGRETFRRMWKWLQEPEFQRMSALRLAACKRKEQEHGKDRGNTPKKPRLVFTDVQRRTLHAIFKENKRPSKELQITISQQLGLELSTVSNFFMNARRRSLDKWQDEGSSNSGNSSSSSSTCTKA
Chain of Hepatocyte nuclear factor 3-beta (Homo sapiens) (Q9Y261 whole entry, looked up): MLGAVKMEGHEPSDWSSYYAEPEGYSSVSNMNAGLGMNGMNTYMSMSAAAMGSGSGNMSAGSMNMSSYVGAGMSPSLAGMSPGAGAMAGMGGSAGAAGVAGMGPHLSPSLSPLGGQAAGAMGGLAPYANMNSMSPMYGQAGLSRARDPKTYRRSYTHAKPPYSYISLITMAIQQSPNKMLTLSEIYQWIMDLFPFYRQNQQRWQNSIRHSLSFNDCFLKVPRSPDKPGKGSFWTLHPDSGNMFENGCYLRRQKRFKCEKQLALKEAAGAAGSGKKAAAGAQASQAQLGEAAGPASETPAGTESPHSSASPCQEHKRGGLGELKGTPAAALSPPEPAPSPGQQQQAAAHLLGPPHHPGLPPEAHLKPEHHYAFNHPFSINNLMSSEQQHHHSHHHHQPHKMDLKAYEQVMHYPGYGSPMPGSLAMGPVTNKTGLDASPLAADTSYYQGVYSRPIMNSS
Chain of Hypoxia-inducible factor 1-alpha (Homo sapiens) (Q16665 whole entry, looked up): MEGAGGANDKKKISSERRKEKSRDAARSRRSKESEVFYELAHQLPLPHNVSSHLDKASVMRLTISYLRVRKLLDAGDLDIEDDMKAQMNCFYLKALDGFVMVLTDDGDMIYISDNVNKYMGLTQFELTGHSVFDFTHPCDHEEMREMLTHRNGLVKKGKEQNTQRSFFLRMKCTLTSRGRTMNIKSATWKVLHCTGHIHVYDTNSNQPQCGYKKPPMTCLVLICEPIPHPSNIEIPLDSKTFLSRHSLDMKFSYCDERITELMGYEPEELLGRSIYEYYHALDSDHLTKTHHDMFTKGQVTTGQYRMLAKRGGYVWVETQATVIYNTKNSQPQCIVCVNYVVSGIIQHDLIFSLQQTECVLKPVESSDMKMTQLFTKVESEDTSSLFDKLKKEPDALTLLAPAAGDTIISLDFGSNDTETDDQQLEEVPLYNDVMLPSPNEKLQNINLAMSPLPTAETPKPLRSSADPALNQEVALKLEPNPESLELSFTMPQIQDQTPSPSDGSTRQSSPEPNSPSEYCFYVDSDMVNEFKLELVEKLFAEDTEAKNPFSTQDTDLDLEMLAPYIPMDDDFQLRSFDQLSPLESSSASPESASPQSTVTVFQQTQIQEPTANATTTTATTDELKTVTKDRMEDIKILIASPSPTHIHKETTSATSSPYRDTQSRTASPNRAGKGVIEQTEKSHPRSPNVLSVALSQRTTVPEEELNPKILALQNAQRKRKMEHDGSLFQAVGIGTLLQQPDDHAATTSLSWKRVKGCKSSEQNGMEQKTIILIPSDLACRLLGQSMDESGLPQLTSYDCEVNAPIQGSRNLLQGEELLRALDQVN

For `O=C1CCCN1CCO`, the outcome in [1], in [2], in assay [3], in assay [4], in assay [5] and in assay [6] was inactive. For the same molecule, the result in assay [7], in assay [8], in [9], in assay [10], in assay [11] and in [12] was inactive. The outcome in assay [13], in [14], in assay [15], in assay [16], in [17] and in assay [18] was inactive. The outcome in [19] was inactive.

Take `CCC(C)OC(=O)c1ccc(O)cc1` (stereo not given): the outcome in [1], in assay [2], in assay [3], in assay [4], in [6] and in assay [7] was inactive. Further, the molecule was classed as inactive in assay [8], in assay [9], in assay [10], in assay [11], in assay [12] and in assay [13]. For the same molecule, the molecule was called inactive in assay [14], in assay [15], in assay [16], in assay [17], in assay [18] and in assay [19]. Besides, in [5], the AC50 was 0.868 µM (active).

For the molecule `CC(=O)Nc1nnc(S(N)(=O)=O)s1`, the result in [1], in [2], in assay [3], in assay [4], in assay [5] and in [6] was inactive. Also, the call in assay [7], in assay [8], in assay [9], in assay [10], in assay [11] and in [12] was inactive. Also, the molecule was called inactive in assay [13], in assay [14], in assay [15], in assay [16], in [17] and in assay [18]. Moreover, the result in [19] was inactive.

`CC(=O)Nc1ccc2c(c1)Cc1cc(NC(C)=O)ccc1-2`: the result in assay [1], in assay [2], in [3], in assay [4], in assay [5] and in assay [6] was inactive. Also, the outcome in [7], in [8], in assay [9], in assay [10], in assay [11] and in [12] was inactive. Further, the call in assay [13], in assay [14], in assay [15], in assay [16], in assay [17] and in assay [18] was inactive. Moreover, the result in assay [19] was inactive.

With `CCCCCCCCC(=O)OCC`, the outcome in assay [1], in assay [2], in [3], in assay [4], in assay [5] and in assay [6] was inactive. The result in assay [7], in [8], in [9], in assay [10], in assay [11] and in assay [12] was inactive. The result in [13], in [14], in [15], in assay [16], in assay [17] and in [18] was inactive.

`CCCCCC(C)O` (stereo not given): the result in assay [1], in assay [2], in assay [3], in assay [4], in [5] and in assay [6] was inactive. For the same molecule, the molecule was called inactive in assay [7], in [8], in assay [9], in assay [10], in assay [11] and in assay [12]. Further, the call in [13], in [14], in [15], in assay [16], in assay [17] and in assay [18] was inactive. Moreover, the result in assay [19] was inactive.

Regarding `C=CCOCC(O)CCl` (stereo not given), the outcome in [1], in assay [2], in assay [3], in [4], in [5] and in assay [6] was inactive. The molecule was called inactive in [7], in assay [8], in assay [9], in [10], in [11] and in assay [12]. Also, the molecule was called inactive in [13], in assay [14], in [15], in assay [16], in assay [17] and in [18].

In the case of `CCCCC(CC)COC(=O)c1ccccc1O` (stereo not given), the outcome in assay [1], in assay [2], in [3], in assay [4], in assay [6] and in assay [7] was inactive. The molecule was called inactive in assay [8], in [9], in [10], in [11], in assay [12] and in assay [13]. Further, the molecule was classed as inactive in assay [14], in [15], in assay [16], in assay [17], in assay [18] and in assay [19]. In addition, the AC50 in assay [5] is 32.5 µM (active).
